Measured values published in PubChem BioAssay (EPA / NIEHS).
Inconclusive results are not listed. Some compounds were tested as several samples or in several runs, with calls that do not always agree. Active and inactive are the calls of the source. Rule for the calls, unless noted: active = hit-call score of the fitted dose curve at least 0.9, where 1 is the maximum; inactive = score below 0.9.

What was measured:
[1] = read-out: Interleukin-8 (IL8), CXCL8 (gene 3576); experiment: BSK_3C_IL8: BioMAP Diversity Plus: 3C Assay for Interleukin-8 (IL8) Biomarker Activity (AID 2283020); settings: primary human endothelial cells (HUVEC); actives raise or lower the signal
How it was run: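 HUVEC, 3C stimulation; 24 h compound exposure; IL-8 read by ELISA; gain or loss of signal fitted relative to DMSO control.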

[2] = read-out: Monokine induced gamma interferon (MIG), CXCL9 (gene 4283); experiment: BSK_3C_MIG: BioMAP Diversity Plus: 3C Assay for Monokine induced gamma interferon (MIG) Biomarker Activity (AID 2283021); settings: primary human endothelial cells (HUVEC); actives raise or lower the signal
How it was run: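 HUVEC, 3C system; 24 h chemical exposure; MIG by ELISA; bidirectional fit vs DMSO baseline.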

[3] = molecular target: human Vitamin D Receptor (VDR), VDR (gene 7421) (UniProt P11473); experiment: ATG_VDR_TRANS: Attagene TRANS-FACTORIAL HepG2 Assay for human Vitamin D Receptor (VDR) (AID 2283022; active = hit-call score of the fitted dose curve at least 0.9, where 1 is the maximum)
Sequence of human Vitamin D Receptor (VDR), VDR (gene 7421) (P11473 whole entry, looked up, the tested form may be a part): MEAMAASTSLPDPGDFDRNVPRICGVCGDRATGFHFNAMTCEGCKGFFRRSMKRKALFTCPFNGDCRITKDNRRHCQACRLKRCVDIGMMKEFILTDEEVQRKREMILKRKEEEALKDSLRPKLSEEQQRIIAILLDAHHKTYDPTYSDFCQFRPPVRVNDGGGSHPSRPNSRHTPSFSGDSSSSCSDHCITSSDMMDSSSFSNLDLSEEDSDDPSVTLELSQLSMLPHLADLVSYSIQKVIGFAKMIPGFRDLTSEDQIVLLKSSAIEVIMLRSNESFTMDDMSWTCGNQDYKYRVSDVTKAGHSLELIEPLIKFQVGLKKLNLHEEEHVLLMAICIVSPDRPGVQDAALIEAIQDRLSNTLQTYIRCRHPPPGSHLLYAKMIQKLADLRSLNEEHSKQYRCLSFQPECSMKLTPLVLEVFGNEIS
How it was run: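 RT-PCR/capillary electrophoresis read-out of reporter mRNA induction in transiently transfected HepG2; 24 h dosing; chimeric NR-Gal4 (TRANS format); gain-of-signal fit against DMSO baseline.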

[4] = BSK_3C_SRB: Viability Assessment in the BioMAP Diversity Plus: 3C Assay (AID 2283023); settings: primary human endothelial cells (HUVEC);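 note: fitted both ways against DMSO so a hit may be signal rise or drop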
How it was run: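 HUVEC, 24 h post-dose; 10% TCA fix, 0.1% SRB stain, A560 nm. Bidirectional curve fit vs DMSO negative control.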

[5] = read-out: Matrix Metallopeptidase 1 (MMP1), MMP1 (gene 4312); experiment: BSK_BE3C_MMP1: BioMAP Diversity Plus: BE3C Assay for Matrix Metallopeptidase 1 (MMP1) Biomarker Activity (AID 2283024); settings: primary human bronchial epithelial cells; actives raise or lower the signal
How it was run: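 ELISA read-out of MMP1 in human lung bronchial epithelial primary cultures, 24 h post-dose; bidirectional curve fit vs DMSO baseline, gain or loss of signal scored.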

[6] = BSK_3C_Vis: BioMAP Diversity Plus: 3C Assay for Morphology Visualization (AID 2283025); settings: primary human endothelial cells (HUVEC);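 note: fitted both ways so gain or loss versus DMSO counts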
How it was run: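 HUVEC, 3C system; light microscopy of morphology at 24 h post-dose. Bidirectional fit vs DMSO baseline. Secondary readout, background-control function.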

[7] = BSK_4H_SRB: Viability Assessment in the BioMAP Diversity Plus: 4H Assay (AID 2283027); settings: primary human endothelial cells (HUVEC);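 note: cells exposed to compound for 24 h before staining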
How it was run: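 Cytotoxicity read-out in primary human endothelial cells: after 24 h compound exposure, cells were TCA-fixed (10%), stained with 0.1% SRB and absorbance taken at 560 nm. Values fitted in both directions relative to DMSO.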

[8] = read-out: Thrombomodulin, THBD (gene 7056); experiment: BSK_3C_Thrombomodulin: BioMAP Diversity Plus: 3C Assay for Thrombomodulin Biomarker Activity (AID 2283029); settings: primary human endothelial cells (HUVEC); actives raise or lower the signal
How it was run: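 HUVEC, 3C conditions; compound 24 h; thrombomodulin by ELISA; bidirectional curve fit vs DMSO baseline; parallel SRB total-protein staining for cytotoxicity.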

[9] = read-out: Urokinase-type plasminogen activator receptor (uPAR), PLAUR (gene 5329); experiment: BSK_4H_uPAR: BioMAP Diversity Plus: 4H Assay for Urokinase-type plasminogen activator receptor (uPAR) Biomarker Activity (AID 2283030); settings: primary human endothelial cells (HUVEC); actives raise or lower the signal
How it was run: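 HUVEC, 24 h post-dose; uPAR by ELISA; bidirectional fit vs DMSO baseline.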

[10] = read-out: Vascular endothelial growth factor receptor 2 (Homo sapiens) (UniProt P35968); experiment: BSK_4H_VEGFRII: BioMAP Diversity Plus: 4H Assay for Vascular endothelial growth factor receptor 2 (VEGFR2) Biomarker Activity (AID 2283031); settings: primary human endothelial cells (HUVEC); actives raise or lower the signal
How it was run: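 HUVEC (human primary), 4H system; 24 h post-dose; VEGFRII by ELISA; bidirectional curve fit vs DMSO baseline; gain or loss of signal scored.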

[11] = read-out: Human Leukocyte Antigen - DR isotype (HLADR), HLA-DRA (gene 3122); experiment: BSK_BE3C_HLADR: BioMAP Diversity Plus: BE3C Assay for Human Leukocyte Antigen - DR isotype (HLADR) Biomarker Activity (AID 2283032); settings: primary human bronchial epithelial cells; actives raise or lower the signal
How it was run: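 Primary human bronchial epithelial cells (BE3C); 24 h chemical exposure; HLA-DR by ELISA; bidirectional curve fit vs DMSO baseline.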

[12] = read-out: Vascular cell adhesion molecule 1 (VCAM1), VCAM1 (gene 7412); experiment: BSK_4H_VCAM1: BioMAP Diversity Plus: 4H Assay for Vascular cell adhesion molecule 1 (VCAM1) Biomarker Activity (AID 2283033); settings: primary human endothelial cells (HUVEC); actives raise or lower the signal;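 note: cell-surface VCAM-1 protein measured by ELISA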
How it was run: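 HUVEC, 24 h post-dose; VCAM-1 by ELISA. Bidirectional curve fit vs DMSO baseline. Parallel SRB total-protein stain (0.1% SRB after 10% TCA fixation, 560 nm) for cytotoxicity.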

[13] = read-out: Interferon-gamma inducible Protein 10 (IP10), CXCL10 (gene 3627); experiment: BSK_BE3C_IP10: BioMAP Diversity Plus: BE3C Assay for Interferon-gamma inducible Protein 10 (IP10) Biomarker Activity (AID 2283034); settings: primary human bronchial epithelial cells; actives raise or lower the signal
How it was run: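 ELISA readout of IP-10 in BE3C system: primary human bronchial epithelial cells, 24 h post-dosing; bidirectional curve fit vs DMSO baseline.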

[14] = read-out: Monokine induced gamma interferon (MIG), CXCL9 (gene 4283); experiment: BSK_BE3C_MIG: BioMAP Diversity Plus: BE3C Assay for Monokine induced gamma interferon (MIG) Biomarker Activity (AID 2283035); settings: primary human bronchial epithelial cells; actives raise or lower the signal;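 note: MIG protein measured by ELISA in BE3C cultures after 24 h of dosing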
How it was run: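 ELISA quantified MIG after 24 h exposure of primary bronchial epithelial cultures, analysed in both directions relative to DMSO. Cytotoxicity tracked in parallel cultures by sulforhodamine B staining.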

[15] = read-out: Transforming growth factor beta 1 (TGFb1), TGFB1 (gene 7040); experiment: BSK_BE3C_TGFb1: BioMAP Diversity Plus: BE3C Assay for Transforming growth factor beta 1 (TGFb1) Biomarker Activity (AID 2283036;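 note: TGF-b1 protein level measured by ELISA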); settings: primary human bronchial epithelial cells; actives raise or lower the signal
How it was run: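 Read-out: ELISA for TGF-b1 in primary human bronchial epithelial cultures, 24 h post-dose. Bidirectional curve fitting vs DMSO control; gain or loss of signal both scored.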

[16] = read-out: Plasminogen activator inhibitor-1 (PAI1), SERPINE1 (gene 5054); experiment: BSK_BE3C_PAI1: BioMAP Diversity Plus: BE3C Assay for Plasminogen activator inhibitor-1 (PAI1) Biomarker Activity (AID 2283037); settings: primary human bronchial epithelial cells; actives raise or lower the signal
How it was run: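 ELISA read-out of PAI-1 from human bronchial epithelial primary cells, 24 h post-dosing; bidirectional curve fit vs DMSO baseline, gain or loss of signal scored.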

[17] = read-out: urokinase plasminogen activator (uPA), PLAU (gene 5328); experiment: BSK_BE3C_uPA: BioMAP Diversity Plus: BE3C Assay for urokinase plasminogen activator (uPA) Biomarker Activity (AID 2283038); settings: primary human bronchial epithelial cells; actives raise or lower the signal;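 note: uPA protein level quantified by ELISA in cell cultures; uPA read one day after compound addition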
How it was run: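 ELISA read-out of uPA in human lung primary bronchial epithelial cultures, 24 h post-dosing. Gain or loss of signal fitted bidirectionally relative to DMSO baseline; cytotoxicity checked in parallel cultures via SRB total protein stain.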

[18] = read-out: Urokinase-type plasminogen activator receptor (uPAR), PLAUR (gene 5329); experiment: BSK_BE3C_uPAR: BioMAP Diversity Plus: BE3C Assay for Urokinase-type plasminogen activator receptor (uPAR) Biomarker Activity (AID 2283039); settings: primary human bronchial epithelial cells; actives raise or lower the signal;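 note: uPAR protein level measured by ELISA on the cells; cells exposed to compound for one day before measurement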
How it was run: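 ELISA readout of uPAR on human lung primary bronchial epithelial cells, 24 h post-dosing. Bidirectional curve fit relative to DMSO vehicle baseline; gain or loss of signal both scored.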

[19] = BSK_BE3C_SRB: Viability Assessment in the BioMAP Diversity Plus: BE3C Assay (AID 2283028); settings: primary human bronchial epithelial cells
How it was run: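 Primary human bronchial epithelium; chemical dosing, 24 h; 10% TCA fix, 0.1% SRB stain, A560; bidirectional fit vs DMSO baseline.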

[20] = read-out: Pselectin, SELP (gene 6403); experiment: BSK_4H_Pselectin: BioMAP Diversity Plus: 4H Assay for Pselectin Biomarker Activity (AID 2283026); settings: primary human endothelial cells (HUVEC); actives raise or lower the signal
How it was run: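 HUVEC, 24 h chemical exposure; P-selectin read by ELISA. Bidirectional curve fit vs DMSO baseline; gain or loss of signal scored.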

Measured: AC50

CCN(CC)c1ccc(C=O)c(O)c1
not listed: [19] | [20]
inactive: all other assays above

O=C(O)C(F)(F)C(F)(F)C(F)(F)C(F)(F)C(F)(F)C(F)(F)C(F)F
inactive: [1] | [2] | [3] | [4] | [5] | [7] | [19] | [8] | [9] | [10] | [11] | [12] | [13] | [14] | [16] | [17] | [18]
active: [1] 30 µM | [5] 12 µM

NC(=O)C(F)(F)C(F)(F)C(F)(F)F
inactive: [1] | [2] | [3] | [4] | [5] | [20] | [7] | [8] | [9] | [10] | [11] | [12] | [13] | [14] | [16] | [17] | [18]
active: [8] 5.95 µM

Cc1ccc(O)c(-n2nc3ccccc3n2)c1
not listed: [19]
inactive: all other assays above

Brc1nc2ccccc2s1
inactive: all assays above
